Laboratory results as given in ChEMBL document CHEMBL3988442, “University of Dundee, Small-Polar-MMV Screening Library” (2021).
In all, about 48,000 compounds went through this assay and about 13,000 (27%) showed an effect of 50% or more. The list shows a part of the results.

System: Wolbachia pipientis
Assay: Anti-Wolbachia Cell-Based Screen
Format: functional
Set-up: scale not given: in the data most compounds retested in dose-response had high values
Settings: 5 µM

Compared with CCc1nc2n(n1)CC(NCc1cnn(Cc3ccccc3)c1)CC2 (stereo not given), CCc1nc2n(n1)CC(NCc1nc(Cc3ccccc3)no1)CC2 (stereo not given) is higher in “Percent Effect” value: 87.86% for the first, 105.9% for the second.

First: CCc1nc2n(n1)CC(NCc1nc(-c3cccnc3)no1)CC2 (stereo not given)
Second: CCc1nc2n(n1)CC(NCc1nc3ccccc3o1)CC2 (stereo not given)
The “Percent Effect” value of the first is higher: -12.29% for the first, -13.4% for the second.

Compared with c1ccc(Cc2noc(CNC3CCc4ncnn4C3)n2)cc1 (stereo not given), CCc1nc2n(n1)CC(NCc1ncc(-c3ccccc3)o1)CC2 (stereo not given) is lower in “Percent Effect” value: -0.1669% for the first, -4.969% for the second.

First: CCc1nc2n(n1)CC(NCc1nc3ccccc3nc1C)CC2 (stereo not given)
Second: CCc1nc2n(n1)CC(NCc1ccnc(-c3ccccc3)n1)CC2 (stereo not given)
The “Percent Effect” value of the first is lower: -12.92% for the first, 7.748% for the second.

First: CCc1nc2n(n1)CC(NCc1cnc(-c3ccccc3)nc1)CC2 (stereo not given)
Second: Cc1ncc2c(n1)CN(Cc1nc3ccccc3o1)CC2
The “Percent Effect” value of the first is higher: 109.3% for the first, 10.13% for the second.

Going from CCc1noc(C(C)N2CCN(Cc3cnc(C)cn3)CC2)n1 (stereo not given) to CCc1ncc2c(n1)CN(Cc1nnc(C)o1)CC2, the “Percent Effect” value falls from 14.64% to 12.23%.

First: O=C(NC[C@H]1OC[C@@H](NCc2ccccc2F)[C@@H]1O)Nc1ccccc1
Second: O=C1CC(c2ccccc2)c2snc(C(=O)O)c2N1 (stereo not given)
The “Percent Effect” value of the first is lower: -9.055% for the first, -4.128% for the second.

Compared with CC(C)c1nccn1CCCNC(=O)c1ccc(-c2cncnc2)nc1, COc1cccc(F)c1C(C)NC(=O)NCc1cc(C(C)C)no1 (stereo not given) is lower in “Percent Effect” value: -0.1776% for the first, -6.055% for the second.

First: Cc1ncc2c(n1)CN(Cc1nnc(-c3occc3C)o1)CC2
Second: Cc1ccc(-c2nnc(CN3CCc4cnc(C)nc4C3)o2)cc1
The “Percent Effect” value of the first is higher: 2.201% for the first, -1.089% for the second.

Compared with CCc1ncc2c(n1)CN(Cc1nc(-c3ccco3)oc1C)CC2, Cc1ncc2c(n1)CN(Cc1nc(-c3ccco3)oc1C)CC2 is lower in “Percent Effect” value: 106.4% for the first, 105% for the second.

Going from CC(C)c1ncc2c(n1)CN(Cc1cccc3c1OCCO3)CC2 to CC(C)c1ncc2c(n1)CN(Cc1ccc3c(c1)OCCO3)CC2, the “Percent Effect” value falls from 21.53% to -34.65%.

Compared with Cc1ncc2c(n1)CN(Cc1nc(-c3ccsc3)oc1C)CC2, CCc1ncc2c(n1)CN(Cc1nc(-c3ccsc3)oc1C)CC2 is lower in “Percent Effect” value: 102.9% for the first, 1.537% for the second.

Compared with Cc1oc(-c2ccco2)nc1CN1CCc2cnc(C(C)C)nc2C1, Cc1oc(-c2ccco2)nc1CN1CCc2cncnc2C1 is lower in “Percent Effect” value: 92.73% for the first, 88.65% for the second.

Compared with CCc1ncc2c(n1)CN(Cc1nc(C)c(C)o1)CC2, Cc1nc(CN2CCc3cncnc3C2)oc1C is higher in “Percent Effect” value: -17.94% for the first, -4.156% for the second.

Compared with COCc1ncn(Cc2nc(-c3ccco3)oc2C)n1, COCCCNS(=O)(=O)c1cc(Br)sc1C is higher in “Percent Effect” value: -24.79% for the first, 2.901% for the second.
